# Measured values as given in PubChem BioAssay (NCATS).
# Records with an inconclusive call do not appear. A call without a number means that no potency is given here. Activity calls are given as the source filed them. The call rests on the fitted dose curve; in most records, active means well fitted inhibition curve with a large enough effect in the repeat runs; inconclusive means weak or mixed curves; inactive means flat fitted curve, though single readings scatter.
# Target: Cytochrome P450 2D6 (Homo sapiens) (UniProt P10635)
# Assay: Cytochrome P450 family 2 subfamily D member 6 (CYP2D6) small molecule antagonists: luciferase biochemical (cell-free) qHTS assay (AID 1645840); further: nearly all actives have a fitted effect of over 55% in size
# Details: P450-Glo CYP2D6 enzyme, luciferin luminescence, 1 h; series mostly up to 57.4 µM
# Description: National Center for Advancing Translational Sciences [NCATS] Assay Overview: Cytochrome P450 (CYP) enzymes are membrane-bound hemeproteins that play a key role in metabolism of drugs and xenobiotics. Assaying the effect of chemicals on CYP isozymes is useful to minimize the adverse drug reactions and toxicities in drug development process. Chemical compounds were tested for their effect on CYP enzyme activities by using P450-Glo (TM) screening systems (Promega Corporation, Madison, WI). These systems provide a luminescent method containing proluciferin substrates and are converted to luciferin products by CYP isozymes. The luciferin products formed are detected with a luciferin detection reagent, and the amount of light produced is proportional to CYP activity. P450-Glo (TM) CYP2D6 screening system (Catalog. No. V9890) was used to detect the compounds that interfere in CYP2D6 activity.
# Assay Protocol Summary: Two ul of enzyme-substrate mix was dispensed into medium binding white/solid 1536-well plates (Greiner Bio-One North America Inc., Monroe, NC) using a Flying Reagent Dispenser (FRD, Aurora Discovery, San Diego, CA). […] The assay plates were incubated at room temperature for 10 min. Then 2 ul of NADPH regeneration solution was added to each well of the assay plates using an FRD and incubated at room temperature for 1 h. The reaction was stopped by adding 4 ul of detection reagent using an FRD and after 20 min incubation at room temperature, the luminescence signal was measured using a ViewLux plate reader (Perkin Elmer, Shelton, CT). Data were expressed as relative luminescence units.
# Potency means the concentration at half of the fitted maximal effect.
# Cytochrome P450 2D6 (Homo sapiens), sequence (P10635 whole entry, looked up): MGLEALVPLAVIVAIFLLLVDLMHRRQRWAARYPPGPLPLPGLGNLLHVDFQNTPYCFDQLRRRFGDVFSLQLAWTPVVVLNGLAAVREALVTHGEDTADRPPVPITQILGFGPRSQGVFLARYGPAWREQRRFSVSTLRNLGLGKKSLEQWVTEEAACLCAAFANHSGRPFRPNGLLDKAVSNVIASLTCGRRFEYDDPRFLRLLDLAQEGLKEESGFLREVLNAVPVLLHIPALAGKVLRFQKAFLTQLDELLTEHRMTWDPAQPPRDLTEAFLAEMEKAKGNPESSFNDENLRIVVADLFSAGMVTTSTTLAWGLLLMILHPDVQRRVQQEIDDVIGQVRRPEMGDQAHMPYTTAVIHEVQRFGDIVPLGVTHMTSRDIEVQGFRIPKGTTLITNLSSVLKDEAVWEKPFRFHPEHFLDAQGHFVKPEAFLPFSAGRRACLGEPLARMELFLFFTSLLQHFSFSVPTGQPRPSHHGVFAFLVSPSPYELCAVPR
row,Structure (SMILES),Potency
1,CC1CCC(C(C)C)C(OC(=O)c2ccccc2N)C1 (configuration not stated),inactive
2,CN(C(=O)Cc1ccccc1)C(CN1CCCC1)c1ccccc1 (configuration not stated),0.0849 µM (active)
3,COc1ccc(OC)c(C(O)C(C)N)c1 (configuration not stated),inactive
4,COCC(C)N(C(=O)CCl)c1c(C)csc1C (configuration not stated),inactive
5,CCCSP(=O)(OCC)SCCC,58.4 µM (active)
6,CCCCCCn1c(=O)c(C(=O)Nc2ccc(C(=O)OCCC)cc2)c(O)c2ccccc21,inactive
7,CCCCCCCCOC(=O)c1ccccc1C(=O)OCCCCCCCC,inactive
8,CCNC(C)Cc1cccc(C(F)(F)F)c1 (configuration not stated),3.79 µM (active)
9,OCCCCC#Cc1cncc(OC[C@@H]2CCN2)c1,inactive
10,Cc1cccc(NC(=O)N[C@@H]2N=C(c3ccccc3)c3ccccc3N(C)C2=O)c1,inactive
11,O=[N+]([O-])c1cc(I)c(O)c(I)c1,inactive
12,O=C(NC(=O)c1c(F)cccc1F)Nc1ccc(Cl)c(Oc2ncc(C(F)(F)F)cc2Cl)c1,1.51 µM (active)
13,Cc1c(Cl)cccc1S(=O)(=O)Nc1nc(CC(=O)N2CCN(C)CC2)cs1,inactive
14,CCOC(=O)c1ccccc1C(=O)OCC,inactive
15,O=[N+]([O-])C(Br)(CO)CO,inactive
16,CCCC(C)C1(CC)C(=O)NC(=O)NC1=O (configuration not stated),inactive
17,OC1(c2ccc(Cl)cc2)c2ccccc2C2=NCCN21 (configuration not stated),2.68 µM (active)
18,Clc1ccc(OCC2=NCCN2)cc1Cl,8.49 µM (active)
19,C#CC(C)(O)CC (configuration not stated),inactive

row,Structure (SMILES),Potency
1,CC(N)Cc1c[nH]c2ccccc12 (configuration not stated),23.9 µM (active)
2,COc1ccccc1CN[C@H]1C2CCN(CC2)[C@H]1C(c1ccccc1)c1ccccc1,0.19 µM (active)
3,Cn1ncnc1COc1nn2c(-c3c(F)cccc3F)nnc2cc1C1CCC1,inactive
4,NCC(O)c1cccc(O)c1 (configuration not stated),inactive
5,COC(=O)N1CCN(C(=O)Cc2ccc(Cl)c(Cl)c2)[C@@H](CN2CCCC2)C1,4.77 µM (active)
6,CC(C)[C@@H](CN1CC[C@@](C)(c2cccc(O)c2)[C@@H](C)C1)NC(=O)[C@H]1Cc2ccc(O)cc2CN1,6.01 µM (active)
7,CCOc1ccccc1-n1c(C(C)N2CCN(C(=O)COc3ccc(Cl)cc3)CC2)nc2ccccc2c1=O (configuration not stated),inactive
8,CCc1[nH]c2ccc(OC)cc2c1CCN(C)C,1.9 µM (active)
9,CN1CCC[C@@H]1Cc1c[nH]c2ccc(Nc3ncccc3[N+](=O)[O-])cc12,3.01 µM (active)
10,Cc1cc(C(=O)CN2CCCC2)c(C)n1-c1ccc(F)cc1,0.952 µM (active)
11,COc1cc(C)[nH]c(=O)c1CNC(=O)c1c(C)n([C@H](C)C2CCOCC2)c2ccccc12,inactive
12,ClC1C(Cl)C(Cl)C(Cl)C(Cl)C1Cl (configuration not stated),inactive
13,CCCCNCC(O)c1ccc(O)cc1 (configuration not stated),9.52 µM (active)
14,CCNCC(O)c1cccc(O)c1 (configuration not stated),inactive
15,CC(C)(C)c1cc(C(C)(C)C)c2c(c1)C(O)(C(F)(F)F)C(=O)O2 (configuration not stated),inactive
16,CCc1c(C(=O)C(N)=O)c2c(OCC(=O)OC)cccc2n1Cc1ccccc1,inactive
17,Cc1cn(C[C@H](N)C(=O)O)c(=O)n(Cc2cc(-c3ccccc3)sc2C(=O)O)c1=O,inactive
18,COc1cc(CCNCc2ccccc2O)c(OC)cc1C#N,1.9 µM (active)
